According to publication PMC7862700, “An all-to-all approach to the identification of sequence-specific readers for epigenetic DNA modifications on cytosine”:

What was measured:
Test in all cases: DAPPL (digital affinity profiling via proximity ligation, sequencing); 10 mM Tris-HCl pH 7.5, 50 mM NaCl, 1 mM DTT, 4% glycerol, room temperature, 30 min; GST-TFs on glutathione beads, 16-mer random dsDNA library, 0.1% formaldehyde crosslink after washing; high values mean tight binding
FLI1 = target: T1, FLI1 (Homo sapiens, UniProt Q01543 1-452); conditions: protein: recombinant; tags: N-terminal GST; dsDNA, one strand shown
T1 sequence: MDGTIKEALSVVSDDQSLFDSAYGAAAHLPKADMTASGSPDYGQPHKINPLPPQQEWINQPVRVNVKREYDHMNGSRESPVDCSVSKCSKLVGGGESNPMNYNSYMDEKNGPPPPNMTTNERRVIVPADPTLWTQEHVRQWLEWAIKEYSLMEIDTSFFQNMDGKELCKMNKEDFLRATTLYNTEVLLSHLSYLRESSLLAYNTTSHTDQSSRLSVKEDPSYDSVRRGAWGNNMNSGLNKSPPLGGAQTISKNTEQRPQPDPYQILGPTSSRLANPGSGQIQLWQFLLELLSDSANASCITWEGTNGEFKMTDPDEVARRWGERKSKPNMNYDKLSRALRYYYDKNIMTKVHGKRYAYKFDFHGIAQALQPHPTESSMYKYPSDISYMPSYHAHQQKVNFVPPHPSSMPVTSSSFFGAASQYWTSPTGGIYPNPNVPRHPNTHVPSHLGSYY
Procedure, shortened: (§1)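 Pools were built from human transcription factors expressed in yeast as GST fusions, captured on glutathione beads and DNA-barcoded, along with a tag-only sample. Incubation with 200 nmole of a 16-mer random double-stranded DNA library lasted 30 min at room temperature in Tris/NaCl/DTT/glycerol buffer, and was followed by washing, 0.1% formaldehyde crosslinking, proximity ligation, PCR amplification and Illumina NextSeq500 sequencing. Binding signal is the quotient of each hexamer's read frequency for a factor and its frequency for the tag-only sample.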

ELK1 = target: T2, ELK1 (Homo sapiens, UniProt P19419 1-428); conditions: protein: recombinant; tags: N-terminal GST; dsDNA, one strand shown
T2 sequence: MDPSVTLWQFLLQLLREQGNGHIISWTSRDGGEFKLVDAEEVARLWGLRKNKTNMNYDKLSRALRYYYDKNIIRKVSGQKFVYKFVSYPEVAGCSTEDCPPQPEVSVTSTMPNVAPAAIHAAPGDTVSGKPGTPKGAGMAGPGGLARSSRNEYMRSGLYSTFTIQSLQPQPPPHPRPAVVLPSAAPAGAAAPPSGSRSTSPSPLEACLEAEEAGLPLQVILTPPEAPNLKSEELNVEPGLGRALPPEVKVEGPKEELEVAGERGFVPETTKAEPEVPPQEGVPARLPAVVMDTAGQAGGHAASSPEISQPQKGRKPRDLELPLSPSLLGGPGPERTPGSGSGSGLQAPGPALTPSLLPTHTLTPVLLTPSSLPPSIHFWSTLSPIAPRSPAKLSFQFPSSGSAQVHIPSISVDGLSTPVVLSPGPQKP
Procedure, shortened: as §1

GABPA = target: T3, GABPA (Homo sapiens, UniProt Q06546 1-454); conditions: protein: recombinant; tags: N-terminal GST; dsDNA, one strand shown
T3 sequence: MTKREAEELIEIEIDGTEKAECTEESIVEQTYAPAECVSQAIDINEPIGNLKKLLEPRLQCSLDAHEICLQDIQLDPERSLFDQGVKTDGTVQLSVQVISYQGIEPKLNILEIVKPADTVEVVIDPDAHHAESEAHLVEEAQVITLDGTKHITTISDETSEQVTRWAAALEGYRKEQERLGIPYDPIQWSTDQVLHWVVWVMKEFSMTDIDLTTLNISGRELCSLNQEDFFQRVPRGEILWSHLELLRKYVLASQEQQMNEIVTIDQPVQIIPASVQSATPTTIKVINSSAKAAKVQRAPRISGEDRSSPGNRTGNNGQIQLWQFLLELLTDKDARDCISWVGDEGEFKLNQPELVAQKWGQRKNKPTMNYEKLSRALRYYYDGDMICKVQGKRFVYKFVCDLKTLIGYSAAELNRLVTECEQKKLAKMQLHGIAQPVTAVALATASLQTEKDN
Procedure, shortened: as §1

ERG = target: T4, ERG (Homo sapiens, UniProt P11308 1-479); conditions: protein: recombinant; tags: N-terminal GST; dsDNA, one strand shown
T4 sequence: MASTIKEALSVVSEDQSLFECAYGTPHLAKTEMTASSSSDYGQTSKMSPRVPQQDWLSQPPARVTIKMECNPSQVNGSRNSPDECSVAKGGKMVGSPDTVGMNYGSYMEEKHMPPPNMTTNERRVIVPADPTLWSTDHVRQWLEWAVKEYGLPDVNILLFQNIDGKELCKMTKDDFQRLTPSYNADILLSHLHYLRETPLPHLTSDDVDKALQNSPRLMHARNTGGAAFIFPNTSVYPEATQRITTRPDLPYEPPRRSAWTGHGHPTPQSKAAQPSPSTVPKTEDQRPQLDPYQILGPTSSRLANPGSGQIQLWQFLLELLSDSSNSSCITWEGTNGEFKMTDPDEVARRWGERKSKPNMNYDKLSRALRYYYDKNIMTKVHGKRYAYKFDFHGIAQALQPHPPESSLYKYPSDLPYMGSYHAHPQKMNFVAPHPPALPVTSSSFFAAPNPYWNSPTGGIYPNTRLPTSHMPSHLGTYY
Procedure, shortened: as §1

ELF1 = ELF1 (Homo sapiens, UniProt P32519 1-619); conditions: protein: recombinant; tags: N-terminal GST; dsDNA, one strand shown
ELF1, sequence (P32519 whole entry): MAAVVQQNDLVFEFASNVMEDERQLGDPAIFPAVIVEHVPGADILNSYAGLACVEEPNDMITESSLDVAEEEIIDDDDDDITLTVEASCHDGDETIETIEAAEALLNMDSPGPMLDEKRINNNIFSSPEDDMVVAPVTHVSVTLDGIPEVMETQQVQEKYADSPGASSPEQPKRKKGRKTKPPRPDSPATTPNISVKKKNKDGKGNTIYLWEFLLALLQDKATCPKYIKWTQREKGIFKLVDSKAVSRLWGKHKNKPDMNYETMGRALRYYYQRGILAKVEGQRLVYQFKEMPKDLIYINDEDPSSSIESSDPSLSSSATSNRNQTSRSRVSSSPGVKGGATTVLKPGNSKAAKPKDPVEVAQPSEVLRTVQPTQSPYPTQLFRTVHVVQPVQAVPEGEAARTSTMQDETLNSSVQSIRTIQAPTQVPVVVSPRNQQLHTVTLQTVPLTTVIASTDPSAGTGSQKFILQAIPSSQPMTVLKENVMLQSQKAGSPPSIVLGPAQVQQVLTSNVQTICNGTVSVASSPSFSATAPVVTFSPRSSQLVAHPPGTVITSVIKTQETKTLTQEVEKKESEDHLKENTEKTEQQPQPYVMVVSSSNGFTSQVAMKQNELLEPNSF
Procedure, shortened: as §1

EHF = target: T5, EHF (Homo sapiens, UniProt Q9NZC4 1-300); conditions: protein: recombinant; tags: N-terminal GST; dsDNA, one strand shown
T5 sequence: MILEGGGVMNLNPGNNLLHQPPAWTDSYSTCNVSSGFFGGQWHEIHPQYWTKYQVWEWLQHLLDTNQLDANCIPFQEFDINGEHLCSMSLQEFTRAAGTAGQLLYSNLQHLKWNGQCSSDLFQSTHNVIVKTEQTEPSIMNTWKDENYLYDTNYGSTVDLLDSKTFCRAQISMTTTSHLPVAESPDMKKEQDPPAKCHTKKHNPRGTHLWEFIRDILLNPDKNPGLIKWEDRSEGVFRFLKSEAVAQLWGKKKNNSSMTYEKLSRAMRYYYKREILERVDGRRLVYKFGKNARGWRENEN
Procedure, shortened: as §1

SPI1 = SPI1 (Homo sapiens, UniProt P17947 1-270); conditions: protein: recombinant; tags: N-terminal GST; dsDNA, one strand shown
Procedure, shortened: as §1

ELK3 = target: T6, ELK3 (Homo sapiens, UniProt P41970 1-407); conditions: protein: recombinant; tags: N-terminal GST; dsDNA, one strand shown
T6 sequence: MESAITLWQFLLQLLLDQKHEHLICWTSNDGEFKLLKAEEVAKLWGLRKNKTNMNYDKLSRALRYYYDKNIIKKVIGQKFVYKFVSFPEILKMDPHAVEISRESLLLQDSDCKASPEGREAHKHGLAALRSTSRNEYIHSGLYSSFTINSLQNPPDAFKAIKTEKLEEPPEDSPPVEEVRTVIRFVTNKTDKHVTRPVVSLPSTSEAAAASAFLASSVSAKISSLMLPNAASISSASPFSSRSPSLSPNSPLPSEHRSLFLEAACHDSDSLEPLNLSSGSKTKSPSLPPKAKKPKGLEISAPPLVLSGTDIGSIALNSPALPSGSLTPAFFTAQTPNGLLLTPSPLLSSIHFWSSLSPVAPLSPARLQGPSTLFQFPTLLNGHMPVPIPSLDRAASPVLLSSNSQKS
Procedure, shortened: as §1

FEV = target: T7, FEV (Homo sapiens, UniProt Q99581 1-238); conditions: protein: recombinant; tags: N-terminal GST; dsDNA, one strand shown
T7 sequence: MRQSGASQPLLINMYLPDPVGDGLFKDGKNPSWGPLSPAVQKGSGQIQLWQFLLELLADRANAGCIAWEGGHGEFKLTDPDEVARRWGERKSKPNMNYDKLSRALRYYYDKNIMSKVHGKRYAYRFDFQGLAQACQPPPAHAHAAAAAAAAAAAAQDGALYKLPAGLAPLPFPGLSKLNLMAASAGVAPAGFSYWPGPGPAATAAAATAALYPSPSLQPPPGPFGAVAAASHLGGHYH
Procedure, shortened: as §1

ETV5 = ETV5 (Homo sapiens, UniProt P41161 1-510); conditions: protein: recombinant; tags: N-terminal GST; dsDNA, one strand shown
ETV5, sequence (P41161 whole entry): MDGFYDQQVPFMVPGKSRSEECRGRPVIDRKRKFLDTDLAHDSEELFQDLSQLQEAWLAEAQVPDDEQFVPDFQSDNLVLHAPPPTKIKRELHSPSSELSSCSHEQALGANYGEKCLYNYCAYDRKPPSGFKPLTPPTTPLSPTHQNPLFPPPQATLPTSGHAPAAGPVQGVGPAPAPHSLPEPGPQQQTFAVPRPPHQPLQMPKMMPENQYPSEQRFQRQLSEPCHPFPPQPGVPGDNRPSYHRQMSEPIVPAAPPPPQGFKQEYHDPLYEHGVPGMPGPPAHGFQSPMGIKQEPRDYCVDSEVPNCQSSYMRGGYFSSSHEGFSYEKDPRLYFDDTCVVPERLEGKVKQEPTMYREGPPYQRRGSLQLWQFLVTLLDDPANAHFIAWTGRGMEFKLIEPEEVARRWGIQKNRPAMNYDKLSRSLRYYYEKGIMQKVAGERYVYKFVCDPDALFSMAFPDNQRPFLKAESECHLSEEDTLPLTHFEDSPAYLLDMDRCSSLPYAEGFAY
Procedure, shortened: as §1

HSF1 = HSF1 (Homo sapiens, UniProt Q00613 1-529); conditions: protein: recombinant; tags: N-terminal GST; chain copies: 3; dsDNA, one strand shown
HSF1, sequence (Q00613 whole entry): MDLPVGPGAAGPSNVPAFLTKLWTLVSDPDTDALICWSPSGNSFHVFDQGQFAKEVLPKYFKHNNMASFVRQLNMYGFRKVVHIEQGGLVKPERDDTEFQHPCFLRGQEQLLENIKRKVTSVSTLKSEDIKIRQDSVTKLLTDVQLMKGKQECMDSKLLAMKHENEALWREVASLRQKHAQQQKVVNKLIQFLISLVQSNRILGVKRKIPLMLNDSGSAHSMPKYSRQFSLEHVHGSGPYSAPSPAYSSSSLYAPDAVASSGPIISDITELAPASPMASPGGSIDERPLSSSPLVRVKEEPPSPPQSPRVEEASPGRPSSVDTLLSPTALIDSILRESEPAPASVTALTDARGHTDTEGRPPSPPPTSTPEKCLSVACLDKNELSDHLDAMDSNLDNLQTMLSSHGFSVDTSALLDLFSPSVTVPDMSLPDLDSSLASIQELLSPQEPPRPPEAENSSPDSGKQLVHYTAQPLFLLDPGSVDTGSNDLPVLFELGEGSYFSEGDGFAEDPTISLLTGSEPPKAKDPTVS
Procedure, shortened: as §1

SPIC = target: T8, SPIC (Homo sapiens, UniProt Q8N5J4 1-248); conditions: protein: recombinant; tags: N-terminal GST; dsDNA, one strand shown
T8 sequence: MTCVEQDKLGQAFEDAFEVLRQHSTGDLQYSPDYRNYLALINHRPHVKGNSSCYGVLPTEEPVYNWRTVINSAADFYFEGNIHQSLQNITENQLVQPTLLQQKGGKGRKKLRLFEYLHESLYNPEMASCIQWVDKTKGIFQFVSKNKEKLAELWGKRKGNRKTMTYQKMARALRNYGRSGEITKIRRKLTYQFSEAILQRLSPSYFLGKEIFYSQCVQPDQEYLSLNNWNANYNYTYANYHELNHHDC
Procedure, shortened: as §1

ELF4 = ELF4 (Homo sapiens, UniProt Q99607 1-663); conditions: protein: recombinant; tags: N-terminal GST; dsDNA, one strand shown
ELF4, sequence (Q99607 whole entry): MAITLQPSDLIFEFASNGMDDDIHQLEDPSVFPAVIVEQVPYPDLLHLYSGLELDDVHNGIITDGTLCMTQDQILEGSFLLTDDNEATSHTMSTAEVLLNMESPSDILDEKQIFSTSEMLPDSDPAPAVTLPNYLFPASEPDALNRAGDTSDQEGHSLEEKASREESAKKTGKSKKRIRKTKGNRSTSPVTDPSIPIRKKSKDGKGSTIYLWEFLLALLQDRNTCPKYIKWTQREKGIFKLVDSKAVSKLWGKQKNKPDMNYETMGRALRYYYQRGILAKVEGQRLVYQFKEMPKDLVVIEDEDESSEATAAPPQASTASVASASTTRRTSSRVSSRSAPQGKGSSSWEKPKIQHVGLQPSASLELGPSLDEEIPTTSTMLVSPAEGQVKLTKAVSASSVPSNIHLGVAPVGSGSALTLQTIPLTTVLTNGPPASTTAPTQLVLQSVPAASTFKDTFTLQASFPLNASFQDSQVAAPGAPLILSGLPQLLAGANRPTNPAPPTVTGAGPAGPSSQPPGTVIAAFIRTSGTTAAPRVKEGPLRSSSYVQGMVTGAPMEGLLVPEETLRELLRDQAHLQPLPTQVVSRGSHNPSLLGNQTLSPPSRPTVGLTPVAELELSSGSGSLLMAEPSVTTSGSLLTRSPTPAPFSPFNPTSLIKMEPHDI
Procedure, shortened: as §1

ELK4 = target: T9, ELK4 (Homo sapiens, UniProt P28324-2 1-405); conditions: protein: recombinant; tags: N-terminal GST; dsDNA, one strand shown
T9 sequence: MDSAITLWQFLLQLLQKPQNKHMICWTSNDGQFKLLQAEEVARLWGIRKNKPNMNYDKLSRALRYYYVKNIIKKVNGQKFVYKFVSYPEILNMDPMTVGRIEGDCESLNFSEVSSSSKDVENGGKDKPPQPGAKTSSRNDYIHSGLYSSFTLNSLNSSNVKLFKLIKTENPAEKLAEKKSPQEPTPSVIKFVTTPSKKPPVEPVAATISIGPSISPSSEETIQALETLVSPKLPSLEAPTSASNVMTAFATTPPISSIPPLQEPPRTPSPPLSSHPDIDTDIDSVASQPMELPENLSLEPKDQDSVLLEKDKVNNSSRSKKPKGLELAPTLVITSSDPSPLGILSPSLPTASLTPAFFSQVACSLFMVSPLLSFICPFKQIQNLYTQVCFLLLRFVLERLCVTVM
Procedure, shortened: as §1

ETV2 = target: T10, ETV2 (Homo sapiens, UniProt O00321 1-342); conditions: protein: recombinant; tags: N-terminal GST; dsDNA, one strand shown
T10 sequence: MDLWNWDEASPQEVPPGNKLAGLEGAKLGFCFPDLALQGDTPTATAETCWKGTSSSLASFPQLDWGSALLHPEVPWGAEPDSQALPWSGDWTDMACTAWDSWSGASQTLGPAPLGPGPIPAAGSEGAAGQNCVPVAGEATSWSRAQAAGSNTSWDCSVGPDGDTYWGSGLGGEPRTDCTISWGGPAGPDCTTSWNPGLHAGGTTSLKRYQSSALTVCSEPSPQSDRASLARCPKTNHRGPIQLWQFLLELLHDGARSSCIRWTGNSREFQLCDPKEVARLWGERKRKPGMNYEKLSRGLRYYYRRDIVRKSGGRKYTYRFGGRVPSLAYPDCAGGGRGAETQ
Procedure, shortened: as §1

ELF3 = target: T11, ELF3 (Homo sapiens, UniProt P78545 1-371); conditions: protein: recombinant; tags: N-terminal GST; dsDNA, one strand shown
T11 sequence: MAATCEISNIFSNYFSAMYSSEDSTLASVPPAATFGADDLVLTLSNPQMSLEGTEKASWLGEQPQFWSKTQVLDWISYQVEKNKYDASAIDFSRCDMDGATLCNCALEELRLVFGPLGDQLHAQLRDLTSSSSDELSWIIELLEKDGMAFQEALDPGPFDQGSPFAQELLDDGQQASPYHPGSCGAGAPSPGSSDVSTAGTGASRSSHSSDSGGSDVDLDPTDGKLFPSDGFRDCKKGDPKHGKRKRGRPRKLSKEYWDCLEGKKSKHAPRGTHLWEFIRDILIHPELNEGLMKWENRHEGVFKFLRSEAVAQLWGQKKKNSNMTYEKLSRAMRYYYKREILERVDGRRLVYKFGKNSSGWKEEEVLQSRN
Procedure, shortened: as §1

CRX = CRX (Homo sapiens, UniProt O43186 1-299); conditions: protein: recombinant; tags: N-terminal GST; dsDNA, one strand shown
CRX, sequence (O43186 whole entry): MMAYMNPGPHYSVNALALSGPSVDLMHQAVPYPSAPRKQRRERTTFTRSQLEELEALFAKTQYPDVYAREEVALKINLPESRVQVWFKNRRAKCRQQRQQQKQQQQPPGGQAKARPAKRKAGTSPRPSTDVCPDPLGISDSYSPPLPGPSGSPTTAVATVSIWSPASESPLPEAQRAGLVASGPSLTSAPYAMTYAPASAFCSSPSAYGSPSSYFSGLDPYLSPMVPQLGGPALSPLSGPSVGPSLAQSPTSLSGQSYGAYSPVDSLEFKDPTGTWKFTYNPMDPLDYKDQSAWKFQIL
Procedure, shortened: as §1

Sequence: TAGAAT
- binding signal (FLI1): 1.1 fold enrichment (6-mer frequency, TF over GST control)
- binding signal (ELK1): 1.06 fold enrichment (6-mer frequency, TF over GST control)
- binding signal (GABPA): 1.03 fold enrichment (6-mer frequency, TF over GST control)
- binding signal (ERG): 1.03 fold enrichment (6-mer frequency, TF over GST control)
- binding signal (ELF1): 1.1 fold enrichment (6-mer frequency, TF over GST control)
- binding signal (EHF): 1.01 fold enrichment (6-mer frequency, TF over GST control)
- binding signal (SPI1): 1.15 fold enrichment (6-mer frequency, TF over GST control)
- binding signal (ELK3): 1.15 fold enrichment (6-mer frequency, TF over GST control)
- binding signal (FEV): 1.04 fold enrichment (6-mer frequency, TF over GST control)
- binding signal (ETV5): 1.03 fold enrichment (6-mer frequency, TF over GST control)
- binding signal (HSF1): 3.07 fold enrichment (6-mer frequency, TF over GST control)
- binding signal (SPIC): 1.04 fold enrichment (6-mer frequency, TF over GST control)
- binding signal (ELF4): 1.13 fold enrichment (6-mer frequency, TF over GST control)
- binding signal (ELK4): 1.14 fold enrichment (6-mer frequency, TF over GST control)
- binding signal (ETV2): 1.06 fold enrichment (6-mer frequency, TF over GST control)
- binding signal (ELF3): 1.19 fold enrichment (6-mer frequency, TF over GST control)
- binding signal (CRX): 1.83 fold enrichment (6-mer frequency, TF over GST control)
